Laboratory results as given in PubChem BioAssay AID2284200 (EPA ToxCast).
The source made the active and inactive calls. Rule for the calls: active = hit-call score of the fitted dose curve at least 0.9, where 1 is the maximum; inactive = score below 0.9.

Assay: ERF_TW_NR_rI2: Eurofins (ERF) Radioligand Binding LeadHunter Assay for rat Imidazoline I2 Central Antagonism
Protocol: ERF_TW_NR_rI2 is a biochemical, single-readout assay that uses extracted gene-proteins in a cell-free assay. Measurements were taken 0.5 hour after chemical dosing in a 96-well plate. See Imidazoline I2, Central Rat Binding (Antagonist Radioligand) Assay, Panlabs.ERF_TW_NR_rI2 is an assay component calculated from the ERF_TW_NR_rI2 assay. It is designed to measure radioligand binding using a type of binding reporter as detected by scintillation counting with radiometry technology.Data from the assay component ERF_TW_NR_rI2 was analyzed at the assay endpoint, ERF_TW_NR_rI2, in the positive analysis fitting direction relative to DMSO as the negative control and baseline of activity. Using a type of binding reporter, loss-of-signal activity can be used to understand changes in radioligand binding as they relate to gene NISCH (homolog). To generalize the intended target to other relatable targets, this assay endpoint is annotated to the oxidoreductase intended target family, where the subfamily is imidazoline receptor.
Brains (except cerebella) of male Wistar derived rats weighing 175 +/- 25 g are used to prepare imidazoline I2 receptors in modified Tris-HCl buffer pH 7.4. A 15 mg aliquot is incubated with 2 nM [3H] Idazoxan for 30 minutes at 25C. […] Membranes are filtered and washed, the filters are then counted to determine [3H] […]
For COc1cc(CCC(=O)CC(=O)CCc2ccc(O)c(OC)c2)ccc1O, the outcome was “inactive”.
